Screening results from PubChem.
sEH act = soluble epoxide hydrolase activators, primary screen, biochemical, human sEH; Bifunctional epoxide hydrolase 2 (Homo sapiens), P34913; purified human sEH enzymatic activity, activator screen; activation, % at 2 µM; actives 0.04% (n = 91,000); AID 717, 2007; in the data active means activation above about 37%
Target sequence (P34913 whole entry, looked up): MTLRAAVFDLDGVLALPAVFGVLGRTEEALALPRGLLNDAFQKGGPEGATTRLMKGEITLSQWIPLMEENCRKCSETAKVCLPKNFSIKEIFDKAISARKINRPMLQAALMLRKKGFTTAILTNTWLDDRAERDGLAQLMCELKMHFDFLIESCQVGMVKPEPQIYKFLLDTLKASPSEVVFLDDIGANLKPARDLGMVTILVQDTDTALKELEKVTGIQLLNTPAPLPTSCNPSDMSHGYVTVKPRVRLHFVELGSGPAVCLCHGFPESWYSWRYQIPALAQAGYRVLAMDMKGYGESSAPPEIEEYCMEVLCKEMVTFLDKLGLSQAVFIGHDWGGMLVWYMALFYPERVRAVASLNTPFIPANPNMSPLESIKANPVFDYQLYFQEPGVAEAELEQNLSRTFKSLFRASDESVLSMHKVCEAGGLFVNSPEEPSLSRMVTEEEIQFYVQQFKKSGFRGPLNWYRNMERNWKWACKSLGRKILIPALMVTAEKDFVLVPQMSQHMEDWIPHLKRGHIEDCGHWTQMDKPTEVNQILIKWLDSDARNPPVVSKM
PostGolgi yeast = phenotypic screen on post-Golgi transport, primary screen. post-Golgi transport phenotypic cell assay. inhibition, % at 10 µM. actives 0.9% (n = 98,000);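 further: yeast cells grown in 1536-well plates; yeast grown about 18 h at 30C before absorbance read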
PostGolgi ctrl = growth inhibition of yeast control strain, primary screen, counter-screen for post-Golgi transport modulator project; efflux-deficient yeast background strain, growth absorbance A615, 16 h; inhibition, % at 10 µM; actives 5% (n = 98,000)
Cav3 T inh = Cav3.2 calcium influx blockers – cell-based, Fluo-4 calcium fluorescence, FDSS, MLSMR library, primary screen; actives 4% (n = 100,000); AID 449739, 2010; Cav3.2-expressing cells; hits give low values; B-score at 10 µM; Voltage-dependent T-type calcium channel subunit alpha-1H (Homo sapiens), O95180;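 active means single-dose well whose peak fluorescence ratio is a statistical outlier from its plate by either plate-standardised score or position-corrected B-score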
sEH inhibitor = soluble epoxide hydrolase inhibitors, primary screen, biochemical, human sEH; recombinant human sEH enzymatic activity assay; inhibition, % at 2 µM; actives 0.34% (n = 91,000); AID 707, 2007; in the data active means inhibition above about 80%
* marks the source's active call; other numbers are inactive results; / = not tested or not shown. Rows were chosen to be rich in hits. Some 7.8% of all compounds tested hit in one or more screens of this group. Unless noted, no stated cut-off is given here; in the data, active means inhibition above about 30%; inactive means the rest.

SMILES	sEH act	PostGolgi yeast	PostGolgi ctrl	Cav3 T inh	sEH inhibitor
CC(CCc1ccccc1)NC(=O)/C=C/c1ccccc1 (stereo not given)	4.0	6.0	39.9*	0.469	-4.3
CC1CCN(CCCn2c(=S)[nH]c3ccc(N4CCOCC4)cc3c2=O)CC1	-5.8	1.6	-0.1	-4.66*	5.5
O=C(CSCc1cccc(CSCC(=O)Nc2ccccc2)n1)Nc1ccccc1	-6.4	3.5	-3.9	-6.8*	3.9
COc1ccccc1N1CCN(C(=O)Cc2cccs2)CC1	-3.6	-0.8	38.3*	0.548	4.2
COc1ccc(S(=O)(=O)N2CCSC2c2ccc(N)cc2)cc1 (stereo not given)	4.6	-0.6	0.8	0.532	-3.9
O=C(N/N=C/c1ccc(Br)o1)/C(=C/c1ccc([N+](=O)[O-])cc1)NC(=O)c1ccccc1	2.7	4.6	11.2	-4.91*	-2.8
O=C(NC1CCCC1)C(c1ccccc1)N(Cc1ccc2c(c1)OCO2)C(=O)Cc1cccs1 (stereo not given)	5.8	/	/	-5.86*	-5.8
CC1CCCN(c2nc3c(c(=O)[nH]c(=O)n3C)n2Cc2ccccc2Cl)C1 (stereo not given)	5.6	2.2	34.0*	-6.1*	-5.9
CC(C)n1nc(Cc2cccc3ccccc23)c(C#N)c1N	/	/	/	-0.554	/
COC(=O)c1sc2nc(N3CCCCC3)c3c(c2c1N)CCCC3	-0.6	2.0	25.1	-0.714	3.6
COc1ccc(-c2[nH]c(-c3ccc4c(c3)OCO4)nc2-c2ccccc2)cc1	-5.0	62.3*	33.5*	-1.03	6.7
C=CCn1c(=O)c2ccccc2n2c(SCc3csc(-c4ccccc4)n3)nnc12	/	-3.1	25.3	0.476	/
c1ccc(COc2ccc(CN3CCN(c4ccccn4)CC3)cc2)cc1	0.1	73.2*	9.4	-0.973	1.9
CCS(=O)(=O)N1CCCC(C(=O)NCCc2ccccc2)C1 (stereo not given)	-7.9	-2.0	1.1	0.117	5.3
COc1ccc(Nc2nc(N)nc(CN3CCOCC3)n2)cc1	1.0	10.5	7.5	0.211	0.7
CCCNC(=O)NC(=O)COC(=O)c1ccc(OC)c(S(=O)(=O)N2CCCc3ccccc32)c1	-14.6	-6.8	16.7	-7.54*	14.2
CN(CC(CC(=O)Nc1nncs1)c1ccccc1)S(=O)(=O)c1ccccc1 (stereo not given)	-11.8	5.2	6.2	-2.44	10.9
CCCCOCCCNC(=O)c1c(-c2ccccc2)noc1C	5.3	-1.8	6.1	-0.0858	-5.6
COc1ccc(-c2oc(NC(=O)CCl)c(C#N)c2-c2ccc(OC)cc2)cc1	-6.6	28.1	50.4*	0.693	5.7
Cc1cc2c(cc(C(=O)OCC(=O)NCc3cccs3)n2C(C)C)o1	-9.4	10.1	56.7*	-3.48	5.4
CCc1ccc(N/C(SCc2ccccc2C)=C(/C#N)C(=O)NCc2ccco2)cc1	-5.4	16.8	0.1	-5.42*	2.5
CC1CCc2nc(NC(=O)Cc3cccs3)sc2C1 (stereo not given)	-7.8	-13.5	13.0	-2.8	9.8
Cc1cc(C(F)(F)F)nn1CC(=O)N1CCOCC1	10.3	-1.0	-2.8	0.378	-7.9
O=C(Nc1ccc(S(=O)(=O)Nc2ncccn2)cc1)c1ccc(Br)s1	0.8	1.2	1.3	0.0673	-2.9
Nc1c(C(=O)OCC2CCCO2)c2nc3ccccc3nc2n1C1CCCC1 (stereo not given)	4.6	9.0	48.2*	-2.9	-4.5
SMILES	sEH act	PostGolgi yeast	PostGolgi ctrl	Cav3 T inh	sEH inhibitor
Cc1nn(Cc2c(F)c(F)c(F)c(F)c2F)c(C)c1NC(=O)c1cccc(COc2ccc(Cl)cc2)c1	-3.7	1.9	5.2	-5.29*	4.4
CSc1ncc(Cl)c(C(=O)NCc2ccc3c(c2)OCO3)n1	-0.1	-7.3	1.7	-0.000204	5.0
CCCN(Cc1cc2ccc(C)cc2[nH]c1=O)S(=O)(=O)c1ccccc1	5.0	8.1	36.5*	-0.896	-7.0
Cc1noc(C)c1COC(=O)c1cc2c3ccccc3n(C)c2s1	0.8	-7.5	37.3*	0.105	-1.3
COc1cc2c(cc1NC(=O)CN(C)Cc1nc3ccccc3c(=O)[nH]1)oc1ccccc12	/	-5.6	58.9*	-0.145	/
Cc1cccc(C(=O)N[C@@H]2c3ccccc3C[C@@H]2O)n1	/	/	/	0.641	/
O=C(CN1C(=O)C2CC=CCC2C1=O)Nc1nc2ccccc2[nH]1 (stereo not given)	1.1	0.6	6.5	-0.0673	0.1
CC(C)Sc1nc2c(c(=O)[nH]c(=O)n2C)n1Cc1ccc(Cl)cc1	3.5	3.0	23.4	/	-3.7
O=c1ccccn1Cc1c(Cl)cccc1Cl	7.2	1.6	3.5	-1.1	-4.2
Cc1ccc(NN2C(=O)C=C(c3ccc(Cl)cc3)C2=O)cc1	16.2	106.4*	99.4*	0.641	-17.8
CCn1c(/C=C/c2ccccc2)nc2ccccc21	11.1	3.9	13.3	-1.03	-9.2
CN1/C(=C\C(=O)c2ccco2)c2ccccc2CC1(C)C	-6.9	9.0	2.4	-0.161	7.5
COc1ccccc1N1CCN(S(=O)(=O)c2ccc(F)cc2)CC1	-43.0	17.6	21.3	-0.0167	43.6
O=C(CCN1C(=O)c2ccncc2C1=O)Nc1ccc(F)cc1	10.2	-1.1	0.3	1.03	-9.6
OCCNc1nc(SCc2ccccc2)nc2sc3c(c12)CCC3	12.9	-0.9	74.2*	/	-11.0
COCCN(C(=O)Cc1cccs1)C(C(=O)NCc1ccc(OC)cc1)c1ccc(C)cc1 (stereo not given)	2.2	-2.4	14.0	-1.18	-0.4
COc1ccc(C)cc1S(=O)(=O)Nc1cccc(Cl)c1	-4.3	-4.0	43.4*	-3.14	4.4
CC(C)c1ccc(C(=O)CSc2n[nH]c(-c3ccncc3)n2)cc1	0.2	95.4*	62.5*	2.32	-0.1
COc1ccc(CNC(=O)C(c2ccc(C)o2)N(Cc2cccs2)C(=O)Cc2cccs2)cc1 (stereo not given)	-13.5	/	/	-7.62*	13.5
O=C(Nc1ccc(N2CCCC2)cc1)c1ccc(Br)o1	-14.4	7.3	-4.2	-0.0656	14.0
COc1ccccc1Nc1nc(N)nc(CN2CCC(Cc3ccccc3)CC2)n1	11.5	-0.6	-2.2	-5.18*	-15.4
CC(C)C(NS(=O)(=O)c1cccc2nsnc12)C(=O)Nc1nc2ccc(Cl)cc2s1 (stereo not given)	/	-0.8	46.9*	/	/
O=c1ccc(/C=C/c2ccccc2)nn1Cc1ccc(Cl)cc1Cl	-6.2	-10.8	24.3	0.576	6.5
COc1cccc(NC(=O)CN2CCN(S(=O)(=O)c3ccc(C(C)C)cc3)CC2)c1	5.0	-9.6	17.9	-7.27*	-2.4
O=C(NCC1CCCO1)C12CN(Cc3ccccc3)CC1C(c1cccc([N+](=O)[O-])c1)=NO2 (stereo not given)	-9.2	-1.7	-6.0	0.421	7.4
CCOC(=O)c1cnn(-c2sc(C(=O)OCC)c(C)c2C(=O)OCC)c1N	2.5	/	/	-3.27*	-0.8
OCCNc1nc(Nc2ccccc2Oc2ccccc2)nc(N2CCCC2)n1	/	/	/	-0.0328	/
